# Only some compounds are listed: those with a hit (about 3.4% of all), similar ones and a draw of the others.
# EWS-Fli inh – inhibitors of EWS/Fli oncoprotein transcriptional activity; actives 0.67% (n = 350,000); inhibition, % at 12.6 µM; A673 NR0B1-luciferase reporter, viability-normalised; AID 651661;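 active means mean inhibition of at least 50% after viability correction, with every replicate also passing that limit; inconclusive means mean reaches 50% but only one of two replicates passes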;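 further: firefly luciferase signal divided by Alamar Blue viability fluorescence both relative to DMSO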
# SIRT5 inh – blocks human SIRT5 desuccinylation of peptide | AID 652115 | inhibition, % at 15 µM | Q9NXA8 | Purified SirT5, succinyl-peptide AMC, trypsin-coupled fluorescence | actives 1.1% (n = 330,000); in the data active means inhibition above about 15%; inconclusive means no clear call, values can overlap the other calls
# Target sequence (Q9NXA8 whole entry, looked up): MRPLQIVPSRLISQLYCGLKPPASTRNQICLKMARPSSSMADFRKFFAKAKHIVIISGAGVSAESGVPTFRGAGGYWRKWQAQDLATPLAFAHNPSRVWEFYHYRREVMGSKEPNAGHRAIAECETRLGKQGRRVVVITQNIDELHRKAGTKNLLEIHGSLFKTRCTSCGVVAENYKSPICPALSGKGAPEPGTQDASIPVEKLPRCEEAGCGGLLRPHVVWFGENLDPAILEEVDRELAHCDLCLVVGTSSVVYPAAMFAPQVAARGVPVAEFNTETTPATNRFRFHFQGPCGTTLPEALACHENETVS
# rRNA inh HTS – inhibitors of bacterial rRNA selective over humanized ribosomes; GFP signal change (wild-type ribosome), % (no concentration beside the values); actives 1.6% (n = 350,000); E. coli WT GFP vs humanized-ribosome RFP mutants, fluorescence, 24 h; active compounds read low; DMSO median 0, no signal -100;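 active means significant combined selectivity score with lowered wild-type GFP, culture density cut under 30%, mutant RFP and density less affected; inactive means any of these conditions unmet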
# PGC1a acetyl inh – modulators of PGC1a acetylation. actives 0.17% (n = 350,000). U2OS PGC1a acetylation, AlphaScreen anti-acetyl-lysine; with virally co-expressed GCN5 acetyltransferase. inhibition, % at 15.6 µM;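 active means every replicate shows inhibition of at least 40%; inconclusive means mean inhibition at least 40% but some replicate below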;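 further: 0% = neutral control wells and 100% = positive control wells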
# LGR2 inh – inhibitors of bursicon-induced Drosophila LGR2 receptor cAMP signaling | HEK293 LGR2, CRE-luciferase, bursicon-stimulated, 4 h | inhibition, % at 9.99 µM | actives 0.35% (n = 380,000);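 active means drop in luminescence signal, shown as inhibition above about 50% in the replicate tests, limit read from the data, passing the limit was not always enough; inconclusive means probably only some replicates passing the limit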;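 further: agonist challenge used bursicon conditioned medium at about half maximal strength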
# PAX8 inh HTS – PAX8 transcriptional activity inhibition; inhibition, % at 12.6 µM; RMG-I TPO-luciferase reporter, SteadyGlo, 24 h; actives 1.2% (n = 360,000);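 active means mean replicate inhibition at least 60% with every replicate also reaching 60%; inconclusive means only one of the two criteria is met; inactive means mean below 60% and not all replicates reaching 60%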;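 further: luciferase light reporting Pax8 driven TPO promoter activity; plate controls were median of neutral control wells for no effect and mitoxantrone controls for full effect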
# AID977621 – growth inhibition of wild-type GFP E. coli, dose response, H69 mutant RFP, cherry-pick; shares compounds with rRNA inh HTS; E. coli wild-type GFP strain growth, fluorescence, 24 h; activity change, negative = inhibition at 50 µM; 1,900 tested, under 10 active; AID 977621;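 active means Wild-type ribosome reporter drop at least double the humanized mutant ribosome reporter drop, growth loss under a set limit; inconclusive means no clear call, values can overlap the other calls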;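 further: wild-type GFP and H69 mutant RFP strains grown together 50/50 in each well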
# AID977628 – E. coli growth inhibition, wild-type GFP versus h24 humanized RFP strain, dose response, h24 mutant RFP vs wild-type GFP, cherry-pick; shares compounds with rRNA inh HTS; E. coli WT GFP strain growth, fluorescence, 24 h; activity change, negative = inhibition at 50 µM; 1,900 tested, under 10 active; AID 977628;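 active means compound lowering the normal-ribosome reporter at least twice as much as the humanized-ribosome reporter, growth loss under a set limit; inconclusive means no clear call, values can overlap the other calls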;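 further: wild-type GFP and h24 humanized RFP strains co-cultured 1 to 1 per well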
# * hit, by the source's call; u = inconclusive; x = not tested or not shown; ! = not confirmed by another sample.
SMILES,EWS-Fli inh,SIRT5 inh,rRNA inh HTS,PGC1a acetyl inh,LGR2 inh,PAX8 inh HTS,AID977621,others
CN(C)CCCN(C(=O)COc1ccc(Cl)cc1)c1nc2ccc(F)cc2s1,-5,0,-23*,-7,-5,-23,-6.3,AID977628=-4.4
CN1CCSc2ccc(C(=O)Nc3cccc(F)c3)cc21,-114,-3,-23*,x,-48,-151,-2.8,AID977628=-5.5
Cc1ccc(NS(=O)(=O)c2ccc3c(c2)CCC(=O)N3)cc1C,-2,-4,-23*!,1,5,-2,-3.4,AID977628=u
COc1cc[n+]([O-])cc1[N+](=O)[O-],3,x,1.2*,-5,34,-3,-14,AID977628=-6.7
O=C(Nc1ccccc1)c1ccccc1NS(=O)(=O)c1ccc(Cl)s1,x,x,x,-9,x,x,x,
NCC[C@H]1CC[C@@H](NC(=O)C2CC2)[C@@H](CO)O1,7,0,-1,x,2,x,x,
N#Cc1cccc(-c2ccc3c(c2)[C@@H]2[C@@H](CCN2S(=O)(=O)c2cccc(F)c2)[C@H](CO)N3)c1,1,5,-19*,-6,-5,40,u,
O=C(CC1CC1)N[C@@H]1CC[C@@H](CCNS(=O)(=O)c2ccc(Cl)cc2)O[C@H]1CO,0,-1,1,-17,7,8,x,
CC(C)NC(=O)Nc1ccc2c(c1)CC(=O)N(C)C[C@H](C)[C@H](CN(C)C(=O)NC(C)C)O2,x,x,3,x,x,x,x,
C[C@H](CO)N1C[C@H](C)[C@@H](CN(C)Cc2ccc(Oc3ccccc3)cc2)Oc2ncc(-c3cncnc3)cc2C1=O,6,x,-5,-9,3,15,x,
Cc1c[n+]([O-])ccc1Oc1ccc([N+](=O)[O-])cc1,-7,-4,10,x,-29,-8,x,
CN(Cc1ccccc1NS(=O)(=O)c1ccc(Cl)cc1)C1CCCCC1,4,1,-29*,-11,0,20,-6.9,AID977628=u
Nc1[nH]c(C(=O)c2ccccc2)c(-c2ccc(Br)cc2)c1C(=O)c1cccs1,-10,-8,-34*,x,-2,-11,u,
O=C(CN1CCCCC1)Nc1nc(-c2ccc(F)c(F)c2)cs1,-43,-2,5,-19,-30,-31,x,
COC(=O)c1cn(C(=O)c2ccc(OC)cc2)c2ccccc12,11,-2,-26*,-1,-16,-5,2.4,AID977628=-9.2
CCOC(=O)c1cnc2ccccc2c1NCc1ccco1,-1,2,-29*,-12,-22,-36,x,AID977628=-10
Cc1ccc(S(=O)(=O)CCC(=O)Nc2nc(-c3ccncc3)cs2)cc1,-2,-1,-3,-9,0,20,x,
Cc1cccc(-c2ncc(CN3CCN(C4CCCC4)C(CCO)C3)cn2)c1 (centres undefined),9,-1,2,3,-8,-12,x,
Cc1ccc(-c2c(=O)n(O)c3ccccc3[n+]2[O-])cc1,12,-2,-17*,-5,-1,7,-5.6,AID977628=u
CCOC(=O)N1CCC(N2C(=O)c3ccccc3C2Nc2cc(OC)c(OC)c(OC)c2)CC1 (centres undefined),2,3,1,-20,-3,x,x,
CCN1CCN(C(=O)/C=C/c2ccc(OC)cc2)CC1,6,0,22,x,0,-1,x,

# Screening results as filed in PubChem BioAssay.
